Measured values reported in PubChem BioAssay (EPA / NIEHS).
Results filed as inconclusive are left out. Activity calls are given as the source filed them. Rule for the calls, unless noted: active = hit-call score of the fitted dose curve at least 0.9, where 1 is the maximum; inconclusive = response in the unintended direction; inactive = score below 0.9.

Experiments:
[1] = biological target: Retinoic acid receptor alpha (Homo sapiens) (UniProt P10276); assay: ATG_DR5_RAR_CIS: Attagene CIS-FACTORIAL HepG2 Assay for human Retinoic Acid Receptor Alpha (RARE), DR5 submotif (AID 2282934; active = hit-call score of the fitted dose curve at least 0.9, where 1 is the maximum; inactive = score below 0.9); details: HepG2 Attagene cis-factorial RARE DR5 reporter, mRNA; actives raise or lower the signal
Procedure, shortened: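 HepG2 cells transiently transfected with multiplexed reporter units under cis (DR5 RARE) promoters, so endogenous transcription factor activity is measured. After 24 h compound exposure, reporter mRNA is quantified by RT-PCR with fluorescent labelling and capillary electrophoresis; bidirectional fitting versus DMSO.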

[2] = biological target: Nuclear receptor subfamily 1 group I member 3 (Homo sapiens) (UniProt Q14994); assay: ATG_CAR_TRANS: Attagene TRANS-FACTORIAL HepG2 Assay for human Constitutive Androstane Receptor (CAR) (AID 2282969); details: HepG2 Attagene TRANS-FACTORIAL CAR reporter;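 note: activators raise reporter mRNA above DMSO so AC50 marks induction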
Procedure, shortened: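 HepG2 cells transiently transfected with multiplexed GAL4-UAS reporter units expressing chimeric NR-Gal4 proteins; compound exposure 24 h. Reporter mRNA measured by RT-PCR, 6-FAM labelling, HpaI digestion and capillary electrophoresis; gain-of-signal fitted against DMSO baseline.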

[3] = ATG_M_19_TRANS: Attagene TRANS-FACTORIAL HepG2 Assay for M19 Transcription Factor (Internal Marker) (AID 2282974); details: HepG2 Attagene TRANS-FACTORIAL M19 internal marker reporter
Procedure, shortened: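 Cells: human HepG2, transiently transfected with multiplexed reporter transcription units. Exposure: 24 h. Detection: RT-PCR of reporter mRNA with capillary electrophoresis. Analysis: gain-of-signal vs DMSO.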

[4] = ATG_GAL4_TRANS: Attagene TRANS-FACTORIAL HepG2 Assay for GAL4 (Internal Marker) (AID 2282976); details: HepG2 Attagene TRANS GAL4 internal marker reporter
Procedure, shortened: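 In transfected human HepG2 liver cells dosed 24 h, GAL4 reporter mRNA serves as a baseline marker. Detection by RT-PCR with fluorescent capillary electrophoresis, activity fitted upward relative to DMSO.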

[5] = biological target: Oxysterols receptor LXR-alpha (Homo sapiens) (UniProt Q13133); assay: ATG_LXRa_TRANS: Attagene TRANS-FACTORIAL HepG2 Assay for human Liver X Receptor alpha (LXRa) (AID 2282980); details: HepG2 Attagene TRANS reporter, LXRa transactivation
Procedure, shortened: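 Chemical-induced reporter mRNA measured by RT-PCR with fluorescent labelling and capillary electrophoresis after 24 h dosing of transiently transfected HepG2 cells expressing exogenous NR-Gal4 chimeras; increases scored against DMSO baseline.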

[6] = biological target: Cellular tumor antigen p53 (Homo sapiens) (UniProt P04637); assay: ATG_p53_CIS: Attagene CIS-FACTORIAL HepG2 Assay for human p53 Transcription Factor (AID 2282994; active = hit-call score of the fitted dose curve at least 0.9, where 1 is the maximum; inactive = score below 0.9); details: HepG2 p53 cis-element reporter, Attagene mRNA; actives raise or lower the signal
Procedure, shortened: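 HepG2 cells transiently transfected with cis-regulated multiple reporter transcription units, dosed 24 h. Reporter mRNA measured by RT-PCR, 6-FAM primer extension, HpaI digestion and capillary electrophoresis; bidirectional fit relative to DMSO.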

[7] = biological target: human Peroxisome Proliferator-activated Receptor delta (PPARd), PPARD (gene 5467) (UniProt Q03181); assay: ATG_PPARd_TRANS: Attagene TRANS-FACTORIAL HepG2 Assay for human Peroxisome Proliferator-activated Receptor delta (PPARd) (AID 2283002)
Procedure, shortened: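 HepG2 cells transiently transfected with multiplexed GAL4-UAS reporter units and exogenous chimeric NR-Gal4 proteins; 24 h compound exposure. Reporter mRNA measured by RT-PCR, 6-FAM labelling, HpaI digestion and capillary electrophoresis; gain of signal versus DMSO.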

[8] = biological target: human RAR-related Orphan Receptor beta (RORb), RORB (gene 6096) (UniProt Q92753); assay: ATG_RORb_TRANS: Attagene TRANS-FACTORIAL HepG2 Assay for human RAR-related Orphan Receptor beta (RORb) (AID 2283010)
Procedure, shortened: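 HepG2 cells transiently transfected with GAL4-UAS reporter units expressing chimeric NR-Gal4 protein; reporter mRNA measured 24 h after dosing by RT-PCR, 6-FAM labelling and capillary electrophoresis. Gain-of-signal fitted relative to DMSO baseline.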

[9] = biological target: human RAR-related Orphan Receptor gamma (RORg), RORC (gene 6097) (UniProt P51449); assay: ATG_RORg_TRANS: Attagene TRANS-FACTORIAL HepG2 Assay for human RAR-related Orphan Receptor gamma (RORg) (AID 2283011)
Procedure, shortened: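 Reporter transcripts from a transfected RORg-GAL4 chimera in HepG2 cells were quantified 24 h after dosing by RT-PCR, 6-FAM labelling, HpaI digestion and capillary electrophoresis; increases over DMSO baseline were fitted.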

[10] = biological target: human Vitamin D Receptor (VDR), VDR (gene 7421) (UniProt P11473); assay: ATG_VDR_TRANS: Attagene TRANS-FACTORIAL HepG2 Assay for human Vitamin D Receptor (VDR) (AID 2283022)
Procedure, shortened: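 Transactivation by an exogenous VDR-Gal4 chimera in transiently transfected HepG2 cells was measured as reporter transcript level 24 hours after chemical treatment. RT-PCR products were analysed by capillary electrophoresis and fitted in the positive direction relative to DMSO.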

[11] = ATG_XTT_Cytotoxicity: Cytotoxicity Assessment in the Attagene TRANS-FACTORIAL HepG2 Assay (AID 2283584)
Procedure, shortened: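 Viability endpoint from XTT after 24 h chemical exposure of reporter-transfected human HepG2 liver cells; signal loss fitted relative to DMSO negative control.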

[12] = TOX21_p53_BLA_p2_viability: Viability Assessment in the Tox21 HCT-116 p53 Agonism Beta-lactamase Assay, Phase 2 (AID 2283591);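 note: compound exposure lasted 16 h at 37 °C; actives lower the ATP signal meaning cytotoxicity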
Procedure, shortened: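 HCT-116 p53-bla cells (4000/well) rested 5 h at 37C, then received compounds in DMSO (217-fold dilution) for 16 h at 37C, 5% CO2. After the CCF4 read, CellTiter-Glo was added; ATP luminescence was read after 30 min at room temperature.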

[13] = TOX21_p53_BLA_p3_viability: Viability Assessment in the Tox21 HCT-116 p53 Agonism Beta-lactamase Assay, Phase 3 (AID 2283593);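 note: cells exposed to compound for 16 h before reading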
Procedure, shortened: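 HCT-116 cells (4000/well) rested 5 h at 37C, then got DMSO compounds by pin tool (217-fold dilution) for 16 h at 37C, 5% CO2. After the bla read, CellTiter-Glo was added and luminescence read at 30 min, room temperature.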

[14] = CCTE_Harrill_HTTr_Viability_MCF7: CCTE's 6-hour Cell Viability Assessment for the High-Throughput Transcriptomics (HTTr) Platform, in MCF-7 cells cultured in DMEM + 10% fetal bovine serum, Harrill Lab (AID 2284010; active = hit-call score of the fitted dose curve at least 0.9, where 1 is the maximum; inactive = score below 0.9)
Procedure, shortened: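 MCF-7 cells in DMEM + 10% FBS, 384-well, exposed 6 h to an eight-point dilution series. Membrane integrity scored by high-content imaging of propidium iodide exclusion; bidirectional fit versus DMSO.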

[15] = ATG_PPRE_CIS: Attagene CIS-FACTORIAL HepG2 Assay for human Peroxisome Proliferator-activated Response Element (PPRE) (AID 2282958; active = hit-call score of the fitted dose curve at least 0.9, where 1 is the maximum; inactive = score below 0.9); details: HepG2 PPRE cis-element reporter, Attagene transcription factor profiling; actives raise or lower the signal
Procedure, shortened: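 Cells are first transfected transiently with the multiplexed reporter library, then dosed for 24 h. Total RNA is reverse-transcribed, amplified, fluorescently end-labeled and HpaI-cut before capillary electrophoresis; activity is fitted bidirectionally against DMSO controls.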

[16] = biological target: Glucocorticoid receptor (Homo sapiens) (UniProt P04150); assay: ATG_GR_TRANS: Attagene TRANS-FACTORIAL HepG2 Assay for human Glucocorticoid Receptor (GR) (AID 2282978); details: HepG2 Attagene TRANS GR reporter, mRNA transcription;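 note: activators score as hits since higher reporter transcript over DMSO is fitted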
Procedure, shortened: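 In this trans-factorial format, exogenous NR-GAL4 chimeric proteins in transfected HepG2 cells regulate GAL4-UAS reporter transcription. After 24 h treatment, reporter mRNA induction relative to DMSO is read by RT-PCR and capillary electrophoresis.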

[17] = TOX21_p53_BLA_p4_viability: Viability Assessment in the Tox21 HCT-116 p53 Agonism Beta-lactamase Assay, Phase 4 (AID 2283597);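 note: hits lower the luminescence signal meaning cytotoxicity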
Procedure, shortened: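 Following a 16 h exposure at 37C, the treated HCT116 wells were first read for the FRET ratio. They were then lysed with CellTiter-Glo, and ATP luminescence was recorded after 30 min at room temperature.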

[18] = biological target: Oxysterols receptor LXR-beta (Homo sapiens) (UniProt P55055); assay: ATG_LXRb_TRANS: Attagene TRANS-FACTORIAL HepG2 Assay for human Liver X Receptor beta (LXRb) (AID 2282981); details: HepG2 Attagene TRANS GAL4-LXRb reporter, mRNA
Procedure, shortened: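 In this TRANS format, exogenous chimeric NR-Gal4 protein activity, not endogenous factors, drives reporter expression in transfected human HepG2 cells. Exposure lasted 24 h; reporter mRNA was read by fluorescent capillary electrophoresis.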

[19] = ACEA_ER_AUC_viability: ACEA Biosciences xCELLigence Real-Time Cell Analysis on Estrogen Receptor Agonism for Viability (AID 2283782);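 note: continuous compound exposure with impedance area under curve over 80 h; hit means loss of impedance signal meaning reduced cell growth or viability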
Procedure, shortened: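 T-47D human breast cells in phenol red-free RPMI1640 with 10% charcoal-stripped FBS were dosed with an 8-point 1:4 dilution series from 100 uM top final concentration, in duplicate. Impedance-based growth was followed for 80 h; AUC analysed versus DMSO.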

[20] = biological target: Bile acid receptor (Homo sapiens) (UniProt Q96RI1); assay: ATG_IR1_CIS: Attagene CIS-FACTORIAL HepG2 Assay for human Nuclear Receptor Subfamily 1 Group H Member 4 (NR1H4), IR1 submotif (AID 2282946; active = hit-call score of the fitted dose curve at least 0.9, where 1 is the maximum; inactive = score below 0.9); details: IR1 reporter transcription, actives raise or lower the signal
Procedure, shortened: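 Transient MRTU transfection, HepG2; 24 h dosing; RNA → RT-PCR → 6-FAM primer extension → HpaI digest → capillary electrophoresis fluorescence. Gain/loss of signal fitted relative to DMSO.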

Measured: AC50

Oxysterols receptor LXR-beta (Homo sapiens), sequence (P55055 whole entry, looked up, the tested form may be a part): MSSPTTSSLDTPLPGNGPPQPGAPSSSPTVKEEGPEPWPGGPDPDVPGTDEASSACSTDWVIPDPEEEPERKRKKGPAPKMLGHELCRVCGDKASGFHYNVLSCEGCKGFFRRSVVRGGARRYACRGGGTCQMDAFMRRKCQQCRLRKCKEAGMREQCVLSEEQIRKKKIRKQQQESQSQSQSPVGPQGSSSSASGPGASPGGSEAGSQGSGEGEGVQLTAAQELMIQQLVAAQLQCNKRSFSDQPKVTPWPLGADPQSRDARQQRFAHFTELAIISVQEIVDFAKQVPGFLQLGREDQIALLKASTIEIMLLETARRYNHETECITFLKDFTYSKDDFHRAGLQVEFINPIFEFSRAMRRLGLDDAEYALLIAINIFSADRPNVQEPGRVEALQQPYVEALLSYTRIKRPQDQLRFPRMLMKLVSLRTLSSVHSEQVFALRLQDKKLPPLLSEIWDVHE
Cellular tumor antigen p53 (Homo sapiens), sequence (P04637 whole entry, looked up): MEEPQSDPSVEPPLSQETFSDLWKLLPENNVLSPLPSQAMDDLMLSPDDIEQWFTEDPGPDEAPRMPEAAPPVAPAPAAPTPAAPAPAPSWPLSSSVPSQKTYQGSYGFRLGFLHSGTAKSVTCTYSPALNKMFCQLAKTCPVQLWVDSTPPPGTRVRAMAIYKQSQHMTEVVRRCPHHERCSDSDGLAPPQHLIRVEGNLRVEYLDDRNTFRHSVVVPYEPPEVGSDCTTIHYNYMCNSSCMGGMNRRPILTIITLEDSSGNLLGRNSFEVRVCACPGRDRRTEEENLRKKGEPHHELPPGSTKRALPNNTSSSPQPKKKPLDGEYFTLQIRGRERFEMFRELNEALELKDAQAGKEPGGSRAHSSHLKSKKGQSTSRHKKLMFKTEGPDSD
human Vitamin D Receptor (VDR), VDR (gene 7421), sequence (P11473 whole entry, looked up, the tested form may be a part): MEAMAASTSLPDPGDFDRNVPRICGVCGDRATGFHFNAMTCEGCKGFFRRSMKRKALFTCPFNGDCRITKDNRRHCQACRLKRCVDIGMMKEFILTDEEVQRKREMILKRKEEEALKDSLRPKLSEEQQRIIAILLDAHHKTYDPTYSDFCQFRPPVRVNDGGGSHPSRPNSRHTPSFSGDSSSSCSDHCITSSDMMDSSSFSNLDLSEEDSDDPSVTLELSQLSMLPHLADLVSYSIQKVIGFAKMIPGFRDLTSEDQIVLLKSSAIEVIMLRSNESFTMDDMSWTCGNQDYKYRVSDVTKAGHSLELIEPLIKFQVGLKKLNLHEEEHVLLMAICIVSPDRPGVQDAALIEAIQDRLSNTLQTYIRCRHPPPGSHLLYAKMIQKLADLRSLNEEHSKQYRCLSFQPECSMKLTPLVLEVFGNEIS
human RAR-related Orphan Receptor gamma (RORg), RORC (gene 6097), sequence (P51449 whole entry, looked up, the tested form may be a part): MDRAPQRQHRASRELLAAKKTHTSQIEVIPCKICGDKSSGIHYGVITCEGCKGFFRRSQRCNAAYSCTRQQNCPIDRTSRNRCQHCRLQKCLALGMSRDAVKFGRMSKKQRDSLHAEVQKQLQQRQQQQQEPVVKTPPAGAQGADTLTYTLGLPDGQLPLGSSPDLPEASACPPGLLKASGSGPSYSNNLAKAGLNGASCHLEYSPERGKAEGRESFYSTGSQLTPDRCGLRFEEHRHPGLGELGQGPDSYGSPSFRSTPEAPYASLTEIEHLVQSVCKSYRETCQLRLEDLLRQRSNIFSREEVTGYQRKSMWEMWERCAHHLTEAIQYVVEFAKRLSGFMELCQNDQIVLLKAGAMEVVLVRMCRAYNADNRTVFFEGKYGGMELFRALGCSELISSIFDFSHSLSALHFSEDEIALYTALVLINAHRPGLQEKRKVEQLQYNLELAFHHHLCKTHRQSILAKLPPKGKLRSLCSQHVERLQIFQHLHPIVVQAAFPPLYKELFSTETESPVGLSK
human Peroxisome Proliferator-activated Receptor delta (PPARd), PPARD (gene 5467), sequence (Q03181 whole entry, looked up, the tested form may be a part): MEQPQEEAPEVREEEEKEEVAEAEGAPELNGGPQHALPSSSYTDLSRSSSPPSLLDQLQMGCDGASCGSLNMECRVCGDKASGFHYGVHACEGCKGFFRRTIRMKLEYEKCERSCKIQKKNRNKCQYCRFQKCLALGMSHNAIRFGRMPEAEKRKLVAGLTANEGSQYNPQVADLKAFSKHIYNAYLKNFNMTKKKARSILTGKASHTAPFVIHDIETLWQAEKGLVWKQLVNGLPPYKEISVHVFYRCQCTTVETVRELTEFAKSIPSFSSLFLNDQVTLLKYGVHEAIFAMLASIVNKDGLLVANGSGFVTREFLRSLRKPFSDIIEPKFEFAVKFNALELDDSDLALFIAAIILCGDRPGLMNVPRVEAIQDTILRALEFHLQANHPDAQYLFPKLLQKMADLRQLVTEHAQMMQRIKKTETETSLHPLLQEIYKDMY
Glucocorticoid receptor (Homo sapiens), sequence (P04150 whole entry, looked up, the tested form may be a part): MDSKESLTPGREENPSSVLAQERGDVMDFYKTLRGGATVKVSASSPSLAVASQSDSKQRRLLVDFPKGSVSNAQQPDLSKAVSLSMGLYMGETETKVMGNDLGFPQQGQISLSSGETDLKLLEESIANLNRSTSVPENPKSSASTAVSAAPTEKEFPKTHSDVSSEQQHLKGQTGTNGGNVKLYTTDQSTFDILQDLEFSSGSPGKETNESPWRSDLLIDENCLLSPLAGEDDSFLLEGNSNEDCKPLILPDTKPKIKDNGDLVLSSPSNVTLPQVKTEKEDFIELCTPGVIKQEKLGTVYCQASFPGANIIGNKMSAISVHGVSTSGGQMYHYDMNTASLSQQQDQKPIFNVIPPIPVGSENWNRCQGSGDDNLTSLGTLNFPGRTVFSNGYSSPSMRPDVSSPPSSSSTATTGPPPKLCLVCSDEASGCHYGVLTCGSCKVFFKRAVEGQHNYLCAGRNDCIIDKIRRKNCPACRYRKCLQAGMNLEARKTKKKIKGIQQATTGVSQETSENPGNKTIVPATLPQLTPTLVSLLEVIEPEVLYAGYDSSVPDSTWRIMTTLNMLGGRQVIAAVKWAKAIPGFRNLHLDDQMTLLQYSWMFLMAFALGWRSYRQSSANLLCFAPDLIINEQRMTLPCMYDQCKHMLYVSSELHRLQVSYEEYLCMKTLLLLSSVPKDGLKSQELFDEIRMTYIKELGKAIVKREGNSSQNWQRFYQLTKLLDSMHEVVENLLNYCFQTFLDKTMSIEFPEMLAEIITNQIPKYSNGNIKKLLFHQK
Oxysterols receptor LXR-alpha (Homo sapiens), sequence (Q13133 whole entry, looked up, the tested form may be a part): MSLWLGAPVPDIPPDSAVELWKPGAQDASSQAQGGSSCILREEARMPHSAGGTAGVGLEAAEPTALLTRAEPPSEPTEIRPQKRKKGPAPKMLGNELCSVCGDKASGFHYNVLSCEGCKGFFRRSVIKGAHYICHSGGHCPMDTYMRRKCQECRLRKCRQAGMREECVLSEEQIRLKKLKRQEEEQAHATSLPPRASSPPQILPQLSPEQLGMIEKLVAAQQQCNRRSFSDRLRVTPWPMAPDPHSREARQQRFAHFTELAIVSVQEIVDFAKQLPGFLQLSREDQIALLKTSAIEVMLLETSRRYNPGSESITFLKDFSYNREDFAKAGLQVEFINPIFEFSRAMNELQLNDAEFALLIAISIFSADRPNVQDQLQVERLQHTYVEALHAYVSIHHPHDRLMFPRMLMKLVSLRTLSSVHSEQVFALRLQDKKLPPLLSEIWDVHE
Nuclear receptor subfamily 1 group I member 3 (Homo sapiens), sequence (Q14994 whole entry, looked up, the tested form may be a part): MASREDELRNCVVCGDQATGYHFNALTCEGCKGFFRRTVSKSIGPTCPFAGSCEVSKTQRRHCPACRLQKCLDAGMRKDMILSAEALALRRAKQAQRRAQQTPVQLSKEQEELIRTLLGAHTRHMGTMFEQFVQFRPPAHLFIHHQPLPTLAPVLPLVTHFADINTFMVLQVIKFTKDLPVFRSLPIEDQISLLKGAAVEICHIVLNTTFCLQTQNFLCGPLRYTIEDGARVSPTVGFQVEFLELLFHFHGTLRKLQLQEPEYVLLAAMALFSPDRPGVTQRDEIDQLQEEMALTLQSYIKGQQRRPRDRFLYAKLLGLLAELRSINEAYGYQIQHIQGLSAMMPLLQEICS
Retinoic acid receptor alpha (Homo sapiens), sequence (P10276 whole entry, looked up): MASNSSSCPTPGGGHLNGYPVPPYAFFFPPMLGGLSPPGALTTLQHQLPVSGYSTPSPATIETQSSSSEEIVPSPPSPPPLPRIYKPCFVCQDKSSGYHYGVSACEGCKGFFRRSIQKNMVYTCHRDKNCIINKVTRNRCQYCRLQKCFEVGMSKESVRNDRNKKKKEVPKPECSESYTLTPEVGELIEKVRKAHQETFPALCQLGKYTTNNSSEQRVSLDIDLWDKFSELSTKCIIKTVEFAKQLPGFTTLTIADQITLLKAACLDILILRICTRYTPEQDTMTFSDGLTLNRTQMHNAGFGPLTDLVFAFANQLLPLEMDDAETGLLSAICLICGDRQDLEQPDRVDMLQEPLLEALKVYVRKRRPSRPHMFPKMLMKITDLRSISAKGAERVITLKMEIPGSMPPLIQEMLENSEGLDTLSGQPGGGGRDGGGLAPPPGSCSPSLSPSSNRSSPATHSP
human RAR-related Orphan Receptor beta (RORb), RORB (gene 6096), sequence (Q92753 whole entry, looked up, the tested form may be a part): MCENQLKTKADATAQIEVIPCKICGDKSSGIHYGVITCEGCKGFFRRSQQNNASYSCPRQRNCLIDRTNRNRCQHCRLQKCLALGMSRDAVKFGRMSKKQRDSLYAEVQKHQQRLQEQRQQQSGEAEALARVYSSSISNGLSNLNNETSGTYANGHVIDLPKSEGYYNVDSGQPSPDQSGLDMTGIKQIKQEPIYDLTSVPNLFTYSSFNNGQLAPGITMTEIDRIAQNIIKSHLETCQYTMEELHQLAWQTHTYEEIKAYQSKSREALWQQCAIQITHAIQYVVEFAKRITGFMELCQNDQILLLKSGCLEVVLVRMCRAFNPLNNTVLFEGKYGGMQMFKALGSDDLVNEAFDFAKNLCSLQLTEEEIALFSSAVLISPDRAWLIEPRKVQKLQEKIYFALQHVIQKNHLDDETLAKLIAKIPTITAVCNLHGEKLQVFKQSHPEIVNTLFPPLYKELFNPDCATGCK

CN(C)C(=O)C(c1ccccc1)c1ccccc1
not listed: [15] | [16] | [17] | [18] | [19] | [20]
inactive: all other assays above

N#Cc1cccc(C#N)c1
inactive: [1] | [15] | [3] | [4] | [16] | [5] | [6] | [11] | [12] | [13] | [17]

CCOP(O)OCC
inactive: [1] | [15] | [7] | [10] | [11]

CCc1cccc(C)c1N(C(=O)CCl)[C@@H](C)COC
inactive: [1] | [2] | [3] | [6] | [10] | [12] | [13] | [17] | [14]

CCOP(=O)(OCC)OCC
not listed: [4] | [6] | [12] | [14] | [20]
inactive: all other assays above

Cc1ccc(OP(=O)(Oc2ccc(C)cc2)Oc2ccc(C)cc2)cc1 (tested in a mixture with another compound)
inactive: [1] | [15] | [3] | [16] | [11] | [12] | [17] | [19] | [14]

C=CC(=O)OC
inactive: [1] | [20] | [15] | [2] | [4] | [18] | [6] | [9] | [10] | [12] | [13]

CCCCCCC1CCOC1=O (stereo not given)
active: [19] 23.3 µM
inactive: [1] | [3] | [4] | [16] | [6] | [8] | [11]

CC(C)C#N
inactive: [1] | [15] | [3] | [4] | [16] | [5] | [18] | [7]

C=CCc1ccc(OC(=O)Cc2ccccc2)c(OC)c1
inactive: [1] | [15] | [2] | [3] | [16] | [5] | [6] | [7] | [9] | [10]

CN1C(=O)CCS(=O)(=O)C1c1ccc(Cl)cc1 (stereo not given)
inactive: [1] | [4] | [7] | [11] | [14]

CC1CCCC1.[C-]#[O+].[C-]#[O+].[C-]#[O+].[Mn]
inactive: [1] | [15] | [2] | [3] | [16] | [18] | [10] | [11] | [12] | [13] | [17]

Oc1cc(Cl)ccc1Cl
inactive: [1] | [3] | [4] | [16] | [7] | [11] | [13] | [17] | [14]
